Measured values published in PubChem BioAssay (Tox21).
Values without a mark were called inactive. Records with an inconclusive call do not appear. Where a call stands in place of a potency, no number is given. The source made the active and inactive calls. The call rests on the fitted dose curve; in most records, active means well fitted curve in the direction sought with a large enough effect in the repeat runs; inconclusive means weak or mixed curves; inactive means no such curve, though single readings can be large; an effect the other way counts as inactive or inconclusive.

Legend:
[1] = Caspase-3/7 induction in HepG2 cells by small molecules, qHTS assay (AID 1346978); further: nearly all actives have a fitted effect of over 15% in size
Outline: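 Wild-type HepG2 cells, 2,000/well, settled 5 hr at 37 C and 5% CO2, then compound-treated for 17 hr; caspase-3/7 activity read by luminescent Caspase-Glo 3/7 after 30 min at room temperature.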

[2] = Caspase-3/7 induction in CHO-K1 cells by small molecules, qHTS cell viability counter screen (AID 1346979); further: nearly all actives have a fitted effect of over 35% in size
Outline: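 CellTiter-Fluor viability check, qHTS format: wild-type CHO-K1, 16hr compound treatment, 1hr reagent incubation, fluorescence read.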

[3] = Caspase-3/7 induction in CHO-K1 cells by small molecules, qHTS assay (AID 1346980); further: nearly all actives have a fitted effect of over 15% in size
Outline: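 Wild-type CHO-K1 cells exposed to compounds for 17hr at 37 C, 5% CO2. Caspase-3/7 activity then measured by Caspase-Glo 3/7 luminescence after 30min at room temperature.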

[4] = Caspase-3/7 induction in HepG2 cells by small molecules, qHTS cell viability counter screen (AID 1346981); further: series mostly up to about 92 µM; nearly all actives have a fitted effect of over 30% in size
Outline: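 Wild-type HepG2 cells, 2,000/well, settled 5 hr at 37 C, 5% CO2 before compound addition. Viability read by CellTiter-Fluor fluorescence, reagent added after 16 hr compound exposure, then 1 hr at 37C, in the same wells as the caspase read.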

[5] = target: Nuclear receptor subfamily 1 group I member 2 (Homo sapiens) (UniProt O75469); test: Human pregnane X receptor (PXR) small molecule agonists, qHTS assay (AID 1346982); further: nearly all actives have a fitted effect of over 35% in size; further: potency means the concentration at half of the fitted maximal effect
Outline: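 PXR-Luc HepG2 reporter cells (CYP3A4-driven luciferase) in 5% charcoal-stripped FBS medium, plated 5 h before compound addition, then treated 24 h at 37C. Luciferase read by ONE-Glo luminescence after 30 min at room temperature.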

[6] = target: Nuclear receptor subfamily 1 group I member 2 (Rattus norvegicus) (UniProt Q9R1A7); test: Rat pregnane X receptor (rPXR) activation by small molecules, qHTS assay (AID 1346983); conditions: rPXR luciferase reporter cells, One-Glo luminescence, 24 h; max activation: active compounds read high; further: potency means the concentration at half of the fitted maximal effect; nearly all actives have a fitted effect of over 20% in size
Outline: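 Cell-based rPXR activation assay: rPXR cells, 2,000 per well, rested 5hr at 37 C, then exposed to compounds in DMSO for 24 hr at 37 C. Luciferase activity read by One-Glo luminescence after 30 min at room temperature.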

[7] = target: Nuclear receptor subfamily 1 group I member 2 (Homo sapiens) (UniProt O75469); test: CYP3A4 induction through human pregnane X receptor (PXR) by small molecules, qHTS assay (AID 1346984); further: nearly all actives have a fitted effect of over 40% in size
Outline: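 DPX-2 HepG2 cells carrying a PXR response element and CYP3A4-promoter luciferase construct, treated with compounds 24 hr at 37C. Then P450-Glo CYP3A4 Luciferin-IPA substrate (3uM final) for 3 hr at 37C, One-Glo added, luminescence read.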

[8] = target: Nuclear receptor subfamily 1 group I member 2 (Homo sapiens) (UniProt O75469); test: Human pregnane X receptor (PXR) activation by small molecules, qHTS assay (AID 1346985); further: nearly all actives have a fitted effect of over 40% in size
Outline: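 DPX-2 cells (HepG2 co-transfected with a PXR response element and a CYP3A4-promoter luciferase construct) were seeded at 2,000 per well, rested 5 hr at 37C, then exposed to DMSO-dissolved compounds for 24 hr. Activation was read as luciferase luminescence.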

[9] = target: Cytochrome P450 2D6 (Homo sapiens) (UniProt P10635); test: Cytochrome P450 Family 2 Subfamily D Member 6 (CYP2D6) small molecule antagonists: luciferase reporter qHTS assay (AID 1671196); further: nearly all actives have a fitted effect of over 50% in size; further: potency means the concentration at half of the fitted maximal effect
Outline: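 Cell-free P450-Glo system: CYP2D6 with proluciferin substrate was pre-incubated with compound for 10 min, then reacted with NADPH regeneration for 1 h at room temperature. Luciferin product was detected after 20 min, and data were reported as relative luminescence units.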

[10] = target: Cytochrome P450 2C19 (Homo sapiens) (UniProt P33261); test: Cytochrome P450 Family 2 Subfamily C Member 19 (CYP2C19) small molecule antagonists: luciferase reporter qHTS assay (AID 1671197); further: nearly all actives have a fitted effect of over 65% in size; further: potency means the concentration at half of the fitted maximal effect
Outline: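 Quantitative high-throughput screen of the Tox21 library using CYP2C19 with proluciferin substrate. Reaction: NADPH regeneration, 37C, 1 h, after 10 min compound preincubation at room temperature. Readout: luminescence.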

[11] = target: Cytochrome P450 2C9 (Homo sapiens) (UniProt P11712); test: Cytochrome P450 Family 2 Subfamily C Member 9 (CYP2C9) small molecule antagonists: luciferase reporter qHTS assay (AID 1671198); further: nearly all actives have a fitted effect of over 50% in size; further: potency means the concentration at half of the fitted maximal effect
Outline: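 P450-Glo proluciferin substrate with CYP2C9 enzyme; 10 min RT preincubation, then NADPH regeneration 1 h at 37C; luciferin detection reagent 20 min RT, luminescence in relative luminescence units.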

[12] = target: Cytochrome P450 1A2 (Homo sapiens) (UniProt P05177); test: Cytochrome P450 Family 1 Subfamily A Member 2 (CYP1A2) small molecule antagonists: luciferase reporter qHTS assay (AID 1671199); further: nearly all actives have a fitted effect of over 50% in size; further: potency means the concentration at half of the fitted maximal effect
Outline: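 P450-Glo CYP1A2 enzyme–proluciferin substrate mix with compound 10 min at room temperature, then NADPH regeneration 1 h at room temperature. Luciferin detection reagent added, luminescence read after 20 min; furafylline positive control.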

[13] = target: Voltage-gated inwardly rectifying potassium channel KCNH2 (Homo sapiens) (UniProt Q12809); test: Human Ether-a-go-go-Related Gene (hERG) channel small molecule antagonists: fluorescence cell-based qHTS assay (AID 1671200);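 further: hERG-expressing U2OS cells given a thallium stimulus after FluxOR II dye loading; series mostly up to about 77 µM; nearly all actives have a fitted effect of over 50% in size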
Outline: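 Kinetic two-minute fluorescence traces, sampled at 1 s, were collected following thallium stimulus of U2OS cells (1000 per well) that had been cultured overnight at 37 C and loaded with FluxOR II.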

[14] = target: Cytochrome P450 3A4 (Homo sapiens) (UniProt P08684); test: Cytochrome P450 Family 3 Subfamily A Member 4 (CYP3A4) small molecule antagonists: luciferase reporter qHTS assay (AID 1671201); further: nearly all actives have a fitted effect of over 50% in size; further: potency means the concentration at half of the fitted maximal effect
Outline: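 Proluciferin-to-luciferin conversion by CYP3A4, NADPH-regenerated, 1 h RT; luminescence read as RLU. Ketoconazole as control.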

Sequence of Cytochrome P450 2D6 (Homo sapiens) (P10635 whole entry, looked up): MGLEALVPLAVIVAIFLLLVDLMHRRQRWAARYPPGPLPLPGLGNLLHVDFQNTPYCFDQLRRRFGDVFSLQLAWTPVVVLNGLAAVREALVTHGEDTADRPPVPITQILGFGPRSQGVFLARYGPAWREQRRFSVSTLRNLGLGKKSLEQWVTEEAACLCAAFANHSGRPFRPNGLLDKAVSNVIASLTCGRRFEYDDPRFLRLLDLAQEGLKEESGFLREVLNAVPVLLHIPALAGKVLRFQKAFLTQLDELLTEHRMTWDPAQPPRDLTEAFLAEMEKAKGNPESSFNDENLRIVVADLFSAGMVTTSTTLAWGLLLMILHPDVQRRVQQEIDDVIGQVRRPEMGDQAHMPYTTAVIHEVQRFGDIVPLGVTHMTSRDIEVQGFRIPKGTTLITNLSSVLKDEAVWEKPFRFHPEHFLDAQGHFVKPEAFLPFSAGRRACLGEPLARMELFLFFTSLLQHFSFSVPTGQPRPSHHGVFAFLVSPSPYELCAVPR
Sequence of Voltage-gated inwardly rectifying potassium channel KCNH2 (Homo sapiens) (Q12809 whole entry, looked up): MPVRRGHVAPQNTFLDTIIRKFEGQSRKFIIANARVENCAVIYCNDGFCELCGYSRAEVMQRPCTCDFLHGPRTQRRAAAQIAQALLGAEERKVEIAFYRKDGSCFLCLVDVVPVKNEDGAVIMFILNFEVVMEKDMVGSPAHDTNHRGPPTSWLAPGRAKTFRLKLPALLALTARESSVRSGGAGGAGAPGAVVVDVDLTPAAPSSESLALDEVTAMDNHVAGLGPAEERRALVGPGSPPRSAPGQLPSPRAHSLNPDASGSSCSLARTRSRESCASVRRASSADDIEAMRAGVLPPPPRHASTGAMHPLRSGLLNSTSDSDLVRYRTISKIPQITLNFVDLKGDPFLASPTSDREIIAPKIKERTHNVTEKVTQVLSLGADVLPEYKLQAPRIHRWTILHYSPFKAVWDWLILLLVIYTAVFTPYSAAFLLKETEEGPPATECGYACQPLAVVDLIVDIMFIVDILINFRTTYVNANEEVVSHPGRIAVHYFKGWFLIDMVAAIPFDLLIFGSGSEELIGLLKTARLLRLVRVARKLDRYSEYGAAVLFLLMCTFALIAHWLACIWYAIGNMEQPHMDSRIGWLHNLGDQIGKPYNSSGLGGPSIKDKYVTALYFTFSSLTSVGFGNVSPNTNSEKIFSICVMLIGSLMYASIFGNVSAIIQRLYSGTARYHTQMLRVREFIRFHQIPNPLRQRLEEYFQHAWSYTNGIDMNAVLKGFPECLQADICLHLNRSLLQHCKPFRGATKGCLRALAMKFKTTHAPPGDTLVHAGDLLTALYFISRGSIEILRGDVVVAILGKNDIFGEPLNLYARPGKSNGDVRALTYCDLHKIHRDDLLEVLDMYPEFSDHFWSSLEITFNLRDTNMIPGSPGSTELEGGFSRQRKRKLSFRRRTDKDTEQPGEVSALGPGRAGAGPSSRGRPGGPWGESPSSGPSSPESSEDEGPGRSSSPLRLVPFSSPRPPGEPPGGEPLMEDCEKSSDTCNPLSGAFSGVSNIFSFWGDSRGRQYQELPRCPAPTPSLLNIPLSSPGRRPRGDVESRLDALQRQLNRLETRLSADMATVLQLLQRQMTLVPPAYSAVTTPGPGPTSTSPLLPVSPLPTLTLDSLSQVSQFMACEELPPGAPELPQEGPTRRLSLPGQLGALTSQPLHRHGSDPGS
Sequence of Cytochrome P450 3A4 (Homo sapiens) (P08684 whole entry, looked up): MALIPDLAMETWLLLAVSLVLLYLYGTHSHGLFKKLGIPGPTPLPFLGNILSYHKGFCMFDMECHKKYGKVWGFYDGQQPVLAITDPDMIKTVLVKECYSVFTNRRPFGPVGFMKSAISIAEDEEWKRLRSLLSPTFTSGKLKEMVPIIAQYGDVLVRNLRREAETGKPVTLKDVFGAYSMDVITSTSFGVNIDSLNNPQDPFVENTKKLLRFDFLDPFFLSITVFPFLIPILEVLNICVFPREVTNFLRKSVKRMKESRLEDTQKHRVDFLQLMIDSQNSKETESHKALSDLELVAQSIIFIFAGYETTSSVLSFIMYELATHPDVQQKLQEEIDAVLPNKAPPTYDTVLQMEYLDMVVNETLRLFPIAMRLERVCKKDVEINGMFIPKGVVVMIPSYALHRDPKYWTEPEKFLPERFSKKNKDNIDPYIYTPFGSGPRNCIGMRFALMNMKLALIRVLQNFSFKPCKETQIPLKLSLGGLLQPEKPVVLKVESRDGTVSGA
Sequence of Cytochrome P450 1A2 (Homo sapiens) (P05177 whole entry, looked up): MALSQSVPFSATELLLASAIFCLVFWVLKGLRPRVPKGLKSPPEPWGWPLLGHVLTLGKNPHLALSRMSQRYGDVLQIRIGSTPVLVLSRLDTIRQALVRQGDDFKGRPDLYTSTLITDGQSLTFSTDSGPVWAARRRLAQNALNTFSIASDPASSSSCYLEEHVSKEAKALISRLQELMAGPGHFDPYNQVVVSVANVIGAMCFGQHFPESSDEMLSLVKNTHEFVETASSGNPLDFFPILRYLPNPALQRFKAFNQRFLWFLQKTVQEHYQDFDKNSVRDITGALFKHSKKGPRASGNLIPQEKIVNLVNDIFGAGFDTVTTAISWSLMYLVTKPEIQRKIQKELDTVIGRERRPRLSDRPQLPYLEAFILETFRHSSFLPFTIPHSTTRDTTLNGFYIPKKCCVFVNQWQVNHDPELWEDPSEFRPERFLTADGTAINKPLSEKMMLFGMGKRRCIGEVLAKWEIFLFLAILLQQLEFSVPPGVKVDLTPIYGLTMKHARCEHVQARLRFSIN
Sequence of Nuclear receptor subfamily 1 group I member 2 (Homo sapiens) (O75469 whole entry, looked up): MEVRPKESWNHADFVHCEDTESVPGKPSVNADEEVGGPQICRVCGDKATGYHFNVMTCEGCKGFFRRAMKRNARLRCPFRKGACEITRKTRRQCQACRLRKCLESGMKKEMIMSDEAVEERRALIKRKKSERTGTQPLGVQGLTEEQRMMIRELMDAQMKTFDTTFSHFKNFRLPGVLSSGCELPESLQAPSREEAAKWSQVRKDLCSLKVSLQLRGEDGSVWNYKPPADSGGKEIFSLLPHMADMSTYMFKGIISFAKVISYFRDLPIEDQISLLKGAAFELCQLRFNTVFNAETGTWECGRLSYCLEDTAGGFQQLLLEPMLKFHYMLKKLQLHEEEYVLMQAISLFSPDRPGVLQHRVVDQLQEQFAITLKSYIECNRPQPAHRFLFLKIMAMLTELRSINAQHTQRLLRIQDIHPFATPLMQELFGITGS
Sequence of Cytochrome P450 2C9 (Homo sapiens) (P11712 whole entry, looked up): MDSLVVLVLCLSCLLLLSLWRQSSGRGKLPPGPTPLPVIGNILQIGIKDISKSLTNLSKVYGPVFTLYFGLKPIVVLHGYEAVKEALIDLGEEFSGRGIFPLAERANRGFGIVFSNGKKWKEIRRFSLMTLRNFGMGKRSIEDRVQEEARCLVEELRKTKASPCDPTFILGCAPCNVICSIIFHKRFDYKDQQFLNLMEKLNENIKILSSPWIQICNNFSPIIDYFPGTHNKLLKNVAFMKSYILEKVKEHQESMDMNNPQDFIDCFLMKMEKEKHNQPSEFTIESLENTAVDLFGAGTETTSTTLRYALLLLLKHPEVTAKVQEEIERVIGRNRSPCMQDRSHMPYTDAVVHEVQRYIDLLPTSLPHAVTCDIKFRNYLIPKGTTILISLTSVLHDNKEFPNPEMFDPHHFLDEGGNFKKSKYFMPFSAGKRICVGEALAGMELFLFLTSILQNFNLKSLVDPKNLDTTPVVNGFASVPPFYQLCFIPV
Sequence of Cytochrome P450 2C19 (Homo sapiens) (P33261 whole entry, looked up): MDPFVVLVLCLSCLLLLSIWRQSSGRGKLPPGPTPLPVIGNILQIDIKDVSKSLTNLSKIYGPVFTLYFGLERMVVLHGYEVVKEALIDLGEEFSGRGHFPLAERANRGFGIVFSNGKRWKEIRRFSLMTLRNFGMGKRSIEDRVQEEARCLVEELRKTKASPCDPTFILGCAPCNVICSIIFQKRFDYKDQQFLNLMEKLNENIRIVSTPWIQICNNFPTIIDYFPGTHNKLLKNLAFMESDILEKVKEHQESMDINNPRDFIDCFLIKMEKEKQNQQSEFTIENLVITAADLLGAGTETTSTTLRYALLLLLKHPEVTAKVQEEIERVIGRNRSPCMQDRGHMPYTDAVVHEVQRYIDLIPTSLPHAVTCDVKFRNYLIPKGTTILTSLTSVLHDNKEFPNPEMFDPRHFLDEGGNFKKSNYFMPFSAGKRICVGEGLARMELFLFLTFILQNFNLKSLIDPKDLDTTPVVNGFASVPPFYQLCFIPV
Sequence of Nuclear receptor subfamily 1 group I member 2 (Rattus norvegicus) (Q9R1A7 whole entry, looked up): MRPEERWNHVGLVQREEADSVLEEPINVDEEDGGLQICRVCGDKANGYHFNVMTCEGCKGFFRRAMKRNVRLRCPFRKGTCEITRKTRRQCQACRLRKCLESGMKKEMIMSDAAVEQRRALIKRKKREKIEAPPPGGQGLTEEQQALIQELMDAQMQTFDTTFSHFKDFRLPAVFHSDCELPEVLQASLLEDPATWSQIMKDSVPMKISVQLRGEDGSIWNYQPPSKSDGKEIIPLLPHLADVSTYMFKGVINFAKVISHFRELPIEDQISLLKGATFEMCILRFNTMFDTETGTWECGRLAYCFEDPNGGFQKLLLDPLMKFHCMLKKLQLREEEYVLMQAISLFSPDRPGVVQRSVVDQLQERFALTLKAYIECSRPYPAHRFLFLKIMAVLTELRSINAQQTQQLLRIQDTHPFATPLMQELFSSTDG

SMILES	Potency [1]	Potency [2]	outcome [3]	Potency [4]	Potency [5]	Potency [6]	Potency [7]	Potency [8]	Potency [9]	Potency [10]	Potency [11]	Potency [12]	Potency [13]	Potency [14]
C[C@@H]1C[C@H]2[C@@H]3CCC4=CC(=O)C=C[C@]4(C)[C@@]3(F)[C@@H](O)C[C@]2(C)[C@H]1C(=O)CO	inactive	inactive	inactive	inactive	18.8 µM (active)	2.51 µM (active)	inactive	inactive	inactive	8.71 µM (active)	15.5 µM (active)	inactive	inactive	
COCC(O)CO (centres undefined)	inactive	inactive	inactive	inactive	inactive				inactive	inactive	inactive	inactive	inactive	inactive
O=C(O)c1cccc(O)c1	inactive	inactive	inactive	inactive	inactive				inactive	40.2 µM (active)			inactive	
O=C(O)c1cccnc1C(=O)O	inactive	inactive	inactive	inactive	inactive					inactive	inactive	inactive	inactive	inactive
OC/C(Br)=C(\Br)CO	inactive	inactive	inactive	inactive	inactive				35.3 µM (active)	31.5 µM (active)	inactive		inactive	inactive
O=C(/C=C/c1ccccc1)OCCCc1ccccc1	inactive	inactive	inactive	inactive	inactive				inactive	39.9 µM (active)	22.4 µM (active)	12.6 µM (active)		inactive
OCC1CC=CCC1 (centres undefined)	inactive	inactive	inactive	inactive	inactive					inactive	inactive	inactive	inactive	inactive
CCC(C)(O)CCC=C(C)C (centres undefined)	inactive	inactive	inactive	inactive	inactive				inactive		inactive	inactive	inactive	inactive
Cc1ccccc1N1C(=O)c2cc(S(N)(=O)=O)c(Cl)cc2NC1C (centres undefined)	inactive	inactive	inactive	inactive	5.31 µM (active)				inactive	inactive		inactive	inactive	
CC1(C)C2=CCCC(C)(C)[C@]23CC[C@H]1C3	inactive	inactive	inactive	inactive	54.5 µM (active)				inactive		79.6 µM (active)		inactive	
CCCCC(CC)C(=O)OCCOCCOCCOCCOC(=O)C(CC)CCCC (centres undefined)	inactive	inactive	inactive	inactive	48.6 µM (active)				inactive	22.4 µM (active)	12.6 µM (active)	31.7 µM (active)		12.6 µM (active)
